# The supplement of paper PMC9135407
# Where “and” joins values, the source holds several entries; their conditions need not be identical. Identical values can stand only once. Counter-ions that a name gives are not always drawn. The whole screen tested about 5,800 compounds, of which about 620 (11%) showed activity. This excerpt belongs to a sample that is enriched for actives. A number with no mark means an inactive call.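 How the source made its calls: active = score above a cut-off or among the top three wells of a plate; in these data no inactive exceeds 0.85.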
# Tested on: primary human hepatic stellate cells (donor 1)
# Experiment: scaled lipid accumulation score (0 = DMSO-like, 1 = nortriptyline-like); higher = stronger HSC inactivation (lipid re-accumulation), active = hit call of the paper
# Settings: 48 h
# Procedure: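 Primary lipid accumulation screen in primary human hepatic stellate cell myofibroblasts (donor 1, passage 8) in 384-well plates. 100 nL of library compound was pin-transferred into 30 µL medium in duplicate, and cells were treated for 48 h. The 'Scaled' score combines distance from plate baseline, toxicity and reproducibility penalties, and is normalised to nortriptyline (positive) and DMSO (negative) controls on each plate. A hit is defined as scaled >0.85 or among the top 3 wells per plate.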
# [1] = library stock concentration: 10 mM
# [2] = library stock concentration: 1 mM
# [3] = library stock concentration: 3.33 mM
# [4] = library stock concentration: 80 uM
# [5] = library stock concentration: 400 uM
# [6] = library stock concentration: 2 mM
structure (smiles),measurement,setting,value
CC(C(C)N1CC(=O)NC(=O)C1)N1CC(=O)NC(=O)C1 (stereo not drawn),scaled lipid accumulation score,library stock concentration: 17.7 mM,≤ -0.012
C=N[C@@H](C(=O)N[C@@H]1C(=O)N2[C@@H]1SC(C)(C)[C@@H]2C(=O)O)c1ccccc1 [Metampicillin sodium salt],scaled lipid accumulation score,,≤ 0
CC(=O)Oc1c(C)cccc1C(=O)O,scaled lipid accumulation score,[1],≤ 0
CCCCC[C@@](C)(O)/C=C/[C@@H]1[C@@H](C/C=C\CCCC(=O)OC)[C@@H](O)C[C@H]1O [15(R)-15-methyl Prostaglandin F2.alpha. methyl ester],scaled lipid accumulation score,[2],≤ 0
Cn1cc(CNCC2CCN(c3ncc(C(=O)NO)cn3)CC2)c2ccccc21 [listing 1 of 2 here],scaled lipid accumulation score,[3],0.478
CN1CCc2c(c3ccccc3n2Cc2ccc(C(=O)NO)cc2)C1 [Tubastatin A],scaled lipid accumulation score,[3],≤ 0
same,scaled lipid accumulation score,[1],≤ 0
Cn1cc(CNCC2CCN(c3ncc(C(=O)NO)cn3)CC2)c2ccccc21 [listing 2 of 2 here],scaled lipid accumulation score,[1],0.985 (active)
CN1CCc2c(c3ccccc3n2Cc2ccc(C(=O)NO)cc2)C1 [Tubastatin A HCl],scaled lipid accumulation score,[3],≤ 0
same,scaled lipid accumulation score,[1],0.218
O=C(C[S+]([O-])Cc1ccco1)NC/C=C\COc1cc(CN2CCCCC2)ccn1 (stereo not drawn) [Lafutidine],scaled lipid accumulation score,[3],≤ 0
same,scaled lipid accumulation score,[1],≤ 0
CC(COc1ccccc1Cc1ccccc1)N1CCCCC1.O=P(O)(O)O (stereo not drawn),scaled lipid accumulation score,[1],1.02 (active)
C=CCc1ccccc1OCC(O)CNC(C)C (stereo not drawn) [Alprenolol HCl],scaled lipid accumulation score,library stock concentration: 8 mM,0.203
C=CCc1ccccc1OCC(O)CNC(C)C (stereo not drawn) [Alprenolol hydrochloride],scaled lipid accumulation score,,0.634
same,scaled lipid accumulation score,[1],0.5
N=C(CC(O)COc1ccccc1-c1ccccc1)N1CCCCC1 (stereo not drawn),scaled lipid accumulation score,[1],0.781
O=c1ncc(F)c[nH]1 [5-fluoro-2-pyrimidone],scaled lipid accumulation score,[1],≤ 0
CC1CCN=C(N)C1 (stereo not drawn) [2-Imino-4-methylpiperidine (acetate)],scaled lipid accumulation score,[2],0.011
N#C/C(=C\c1ccc(O)c(O)c1)C(=O)NCCCCc1ccccc1,scaled lipid accumulation score,[1],≤ 0
CCCCCOc1ccccc1C(O)CC#CCCCC(=O)OC (stereo not drawn),scaled lipid accumulation score,[2],0.022
CN1CCC[C@@H]1Cc1c[nH]c2ccc(CCS(=O)(=O)c3ccccc3)cc12 [Eletriptan hydrobromide],scaled lipid accumulation score,[1],0.624
CN1CCC[C@@H]1Cc1c[nH]c2ccc(CCS(=O)(=O)c3ccccc3)cc12 [Eletriptan HBr],scaled lipid accumulation score,[3],0.194
same,scaled lipid accumulation score,[1],0.202
CNS(=O)(=O)CCc1ccc2[nH]cc(C3CCN(C)CC3)c2c1 [Naratriptan hydrochloride],scaled lipid accumulation score,[1],0.019
Br.CN1CCC[C@@H]1Cc1c[nH]c2ccc(CCS(=O)(=O)c3ccccc3)cc12 [Eletriptan hydrobromide],scaled lipid accumulation score,[1],0.912 (active)
CNS(=O)(=O)CCc1ccc2[nH]cc(C3CCN(C)CC3)c2c1 [Naratriptan],scaled lipid accumulation score,[3],≤ 0
same,scaled lipid accumulation score,[1],≤ 0
COC(=O)N[C@H](C(=O)N1CCC[C@H]1c1ncc(-c2ccc(-c3ccc(-c4cnc([C@@H]5CCCN5C(=O)[C@@H](NC(=O)OC)C(C)C)[nH]4)cc3)cc2)[nH]1)C(C)C [listing 1 of 2 here],scaled lipid accumulation score,[3],0.322
COC(=O)N[C@H](C(=O)N1CCC[C@H]1c1ncc(-c2ccc(-c3ccc(-c4cnc([C@@H]5CCCN5C(=O)[C@@H](NC(=O)OC)C(C)C)[nH]4)cc3)cc2)[nH]1)C(C)C [listing 2 of 2 here],scaled lipid accumulation score,[1],1.04 (active)
CCCCC[C@H](O)/C=C/[C@@H]1C2C[C@H](CCCCC(=O)O)O[C@@H]2C[C@H]1O (stereo partly drawn) [6.beta.-Prostaglandin I1],scaled lipid accumulation score,[2],0.004
CC(N)(Cc1ccc(O)c(O)c1)C(=O)O (stereo not drawn),scaled lipid accumulation score,[1],≤ 0
CC(C)CN1CCC(CNCc2ccc(C#CC(C)(C)O)s2)CC1,scaled lipid accumulation score,[1],0.671 (active)
Cc1c(C)c2c(c(C)c1O)CCC(C)(CCCC(C)C(=O)O)O2 (stereo not drawn),scaled lipid accumulation score,[2],≤ 0
C[C@H]1C[C@H]2[C@@H]3CCC4=CC(=O)C=C[C@]4(C)[C@H]3C(=O)C[C@]2(C)[C@@]1(O)C(=O)CO [Meprednisone],scaled lipid accumulation score,[3],0.055
same,scaled lipid accumulation score,[1],≤ 0
Cc1cc(NC(=O)Nc2ccc(N(C)C)cc2)c2cc(F)cc(F)c2n1,scaled lipid accumulation score,[3],0.007
same,scaled lipid accumulation score,[1],0.001 and ≤ -0.006
Cc1ccc(F)c(NC(=O)Nc2ccc(-c3cccc4[nH]nc(N)c34)cc2)c1 [listing 1 of 2 here],scaled lipid accumulation score,[1],1.08 (active)
Cc1ccc(F)c(NC(=O)Nc2ccc(-c3cccc4[nH]nc(N)c34)cc2)c1 [Linifanib (ABT-869)],scaled lipid accumulation score,[3],≤ 0
same,scaled lipid accumulation score,[1],≤ 0
Cc1ccc(F)c(NC(=O)Nc2ccc(-c3cccc4[nH]nc(N)c34)cc2)c1 [listing 2 of 2 here],scaled lipid accumulation score,[4],0.001
same,scaled lipid accumulation score,[5],≤ -0.009 and ≤ -0.005
same,scaled lipid accumulation score,[6],0.233 and 0.419
same,scaled lipid accumulation score,[1],0.446
CCCCCCCCCCCCC(=O)NC1CCOC1=O [N-tridecanoyl-L-Homoserine lactone],scaled lipid accumulation score,[2],≤ 0
COc1cccc(C=NCCN=Cc2cccc(OC)c2[O-])c1[O-].[Cl-].[Mn+3],scaled lipid accumulation score,[3],≤ 0
same,scaled lipid accumulation score,[1],0.234
Cc1ccc(/C=N/NC(=O)c2ccccc2Oc2ccccc2)o1,scaled lipid accumulation score,[1],≤ -0.001
CN(C)C(=O)n1nnnc1Cc1ccc(-c2ccccc2)cc1,scaled lipid accumulation score,[1],0.554
O=C(Nc1c[nH]nc1-c1nc2ccc(CN3CCOCC3)cc2[nH]1)NC1CC1 [listing 1 of 2 here],scaled lipid accumulation score,[4],0.613
same,scaled lipid accumulation score,[5],0.259
same,scaled lipid accumulation score,[6],0.562 and 0.591
same,scaled lipid accumulation score,[3],0.59
same,scaled lipid accumulation score,[1],0.791 and 0.755 and 0.681
O=C(NC1CCOCC1)c1ccc(-c2cc(-c3c[nH]nc3-c3ccccn3)ccn2)cc1,scaled lipid accumulation score,[3],≤ 0
same,scaled lipid accumulation score,[1],≤ 0
O=C(Nc1c[nH]nc1-c1nc2ccc(CN3CCOCC3)cc2[nH]1)NC1CC1 [listing 2 of 2 here],scaled lipid accumulation score,[5],0.877 (active)
CCCCC[C@H](O)/C=C/[C@H]1[C@@H]2CO[C@@H](C2)[C@@H]1C/C=C\CCCC(=O)O,scaled lipid accumulation score,[2],≤ 0
"O=P(O)(O)O[C@@H]1[C@H](O)[C@H](O)[C@@H](OP(=O)(O)O)[C@H](OP(=O)(O)O)[C@H]1O [D-myo-Inositol-1,4,5-triphosphate (sodium salt)]",scaled lipid accumulation score,[2],0.018
CN(C)CCCOc1nn(Cc2ccccc2)c2ccccc12 [Benzydamine HCl],scaled lipid accumulation score,[3],0.13
CN(C)CCCOc1nn(Cc2ccccc2)c2ccccc12 [Benzydamine hydrochloride],scaled lipid accumulation score,,0.652
same,scaled lipid accumulation score,library stock concentration: 5.8 mM,0.429
CC(C)(OCc1nn(Cc2ccccc2)c2ccccc12)C(=O)O [Bindarit],scaled lipid accumulation score,[3],≤ 0
same,scaled lipid accumulation score,[1],≤ 0
CN(C)CCCOc1nn(Cc2ccccc2)c2ccccc12.Cl [Benzydamine HCl],scaled lipid accumulation score,[1],1.08 (active)
"COc1cc2c(cc1Cc1cccc(Cl)c1F)c(=O)c(C(=O)O)cn2[C@H](CO)C(C)C [Elvitegravir (GS-9137, JTK-303)]",scaled lipid accumulation score,[3],≤ 0
same,scaled lipid accumulation score,[1],≤ 0
O=C(O)CCCCCCC1C(=O)N(Cc2ccccc2)C(=O)N1NCC(O)C1CCCCC1 (stereo not drawn),scaled lipid accumulation score,[2],≤ 0
CCCn1cc(-c2ccnc(NC3CCN(Cc4cccnc4)CC3)n2)c(C)n1,scaled lipid accumulation score,[1],0.91 (active)
COC(=O)C[C@](O)(CCCC(C)(C)O)C(=O)O[C@@H]1C(OC)=C[C@]23CCCN2CCc2cc4c(cc2[C@H]13)OCO4 [Homoharringtonine],scaled lipid accumulation score,[1],1.27 (active)
O=C1O/C(=C/Br)CCC1c1cccc2ccccc12 (stereo not drawn) [Bromoenol lactone],scaled lipid accumulation score,[2],≤ 0
O=c1[nH]c(C2CCCN2)nc2c1oc1ccc(Cl)cc12 (stereo not drawn),scaled lipid accumulation score,[4],≤ 0
same,scaled lipid accumulation score,[5],0.055
same,scaled lipid accumulation score,[6],≤ 0
same,scaled lipid accumulation score,[1],≤ 0
O=C(O)CCC/C=C\C[C@@H]1[C@@H](/C=C/[C@@H](O)C2CCCCC2)[C@H](O)C[C@@H]1O [15-cyclohexyl pentanor Prostaglandin F2.alpha.],scaled lipid accumulation score,[2],≤ 0
CCCCC/C=C\C/C=C\C/C=C\C/C=C\CCCCCC(=O)O [Adrenic Acid],scaled lipid accumulation score,[2],≤ 0
O=C(Nc1ccccc1-c1cn2c(CN3CCNCC3)csc2n1)c1cnc2ccccc2n1,scaled lipid accumulation score,[3],0.121
same,scaled lipid accumulation score,[1],0.384
CCOC(=O)[C@H](CCc1ccccc1)N[C@@H](C)C(=O)N1[C@H](C(=O)O)C[C@H]2CCCC[C@@H]21 [Trandolapril],scaled lipid accumulation score,[1],0.059 and 0.177
CCCCCC(=O)/C=C/[C@@H]1[C@@H](CCCCCCC(=O)O)[C@@H](O)C[C@H]1O [15-keto Prostaglandin F1.alpha.],scaled lipid accumulation score,[2],≤ 0
Cc1cnc(CNC(=O)c2c(=O)c3ccc(N4CCCN(C)CC4)nc3n3c2sc2ccccc23)cn1,scaled lipid accumulation score,[4],≤ 0
same,scaled lipid accumulation score,[5],≤ 0
same,scaled lipid accumulation score,[6],≤ 0
same,scaled lipid accumulation score,[1],≤ 0
CC(CN(C)C)CN1c2ccccc2CCc2ccccc21 (stereo not drawn) [Trimipramine maleate],scaled lipid accumulation score,library stock concentration: 4.9 mM,0.715
same,scaled lipid accumulation score,[1],0.647
CC(CN(C)C)CN1c2ccccc2Sc2ccccc21 (stereo not drawn) [Trimeprazine tartrate],scaled lipid accumulation score,,0.689
same,scaled lipid accumulation score,[1],0.834
CC(CN(C)C)CN1c2ccccc2Sc2ccccc21.O=C(O)C(O)C(O)C(=O)O (stereo not drawn) [Trimeprazine tartrate],scaled lipid accumulation score,library stock concentration: 4.5 mM,0.915 (active)
CC(CN(C)C)CN1c2ccccc2CCc2ccccc21.O=C(O)/C=C\C(=O)O (stereo not drawn) [Trimipramine maleate],scaled lipid accumulation score,[1],0.877 (active)
CCOC(=O)[C@H](CCc1ccccc1)N[C@H]1CCc2ccccc2N(CC(=O)O)C1=O [Benazepril HCl],scaled lipid accumulation score,[3],≤ 0
same,scaled lipid accumulation score,[1],≤ 0
CCOC(=O)[C@H](CCc1ccccc1)N[C@H]1CCc2ccccc2N(CC(=O)O)C1=O [Benazepril hydrochloride],scaled lipid accumulation score,[1],≤ -0.027 and 0.038
COc1ccc2c(c1)N(C[C@H](C)CN(C)C)c1ccccc1S2 [Methotrimeprazine maleat salt],scaled lipid accumulation score,,0.642
CCOC(=O)[C@H](CCc1ccccc1)N[C@H]1CCc2ccccc2N(CC(=O)O)C1=O,scaled lipid accumulation score,[1],≤ 0
CC(CN(C)C)CN1c2ccccc2CCc2ccccc21 (stereo not drawn) [Trimipramine maleate salt],scaled lipid accumulation score,,0.27
